A selection: hits, their analogues and other compounds. The true share with any hit is near 7.5%.
FLuc modulator: inhibits or activates purified firefly luciferase, miR-21 counter-screen; purified FLuc, Km substrates, luminescence inhibition; 360,000 compounds, 6.9% hits; Potency, µM (series often up to 57.5 µM), without a hit: at the top dose activity change, negative = inhibition, actives largely listed as inhibitors; AID 588342; P08659;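 note: plate controls were vehicle for no effect and reference inhibitor for full effect; nearly all actives have a fitted effect of over 55% in size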
Target sequence (P08659 whole entry, looked up): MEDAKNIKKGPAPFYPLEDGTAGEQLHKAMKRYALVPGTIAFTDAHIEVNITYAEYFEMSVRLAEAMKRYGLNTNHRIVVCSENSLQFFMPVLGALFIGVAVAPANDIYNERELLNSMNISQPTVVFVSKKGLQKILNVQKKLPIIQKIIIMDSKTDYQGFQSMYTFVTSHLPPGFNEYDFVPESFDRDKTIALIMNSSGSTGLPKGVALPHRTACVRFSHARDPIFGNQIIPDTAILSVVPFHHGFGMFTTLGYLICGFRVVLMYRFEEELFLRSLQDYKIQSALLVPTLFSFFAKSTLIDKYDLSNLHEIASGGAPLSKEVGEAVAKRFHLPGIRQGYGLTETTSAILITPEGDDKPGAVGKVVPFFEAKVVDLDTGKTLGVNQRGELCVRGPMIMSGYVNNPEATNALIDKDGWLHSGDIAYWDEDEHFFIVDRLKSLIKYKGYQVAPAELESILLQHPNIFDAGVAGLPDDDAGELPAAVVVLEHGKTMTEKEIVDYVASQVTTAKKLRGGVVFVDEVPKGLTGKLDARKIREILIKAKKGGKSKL
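Purified P. pyralis luciferase (10nM final) with 10uM D-luciferin and 10uM ATP (Km levels) in 50mM Tris acetate pH 7.5, 10mM Mg acetate, 0.01% Tween-20, 0.05% BSA; qHTS 6-point titration, ~60 µM downward; luminescence read.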
Rab9 promoter act: activators of Rab9 promoter | 320,000 compounds, 2.8% hits | Huh7 Rab9 promoter-luciferase reporter, luminescence, 24 h | Potency, µM (series often up to 9.22 µM), for inactives: at the highest dose activation, negative = inhibition, most hits filed as activators; note: % of control where 0% means no effect; nearly all actives have a fitted effect of over 60% in size
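Rab9 promoter-driven luciferase in stably transfected Huh7 cells; 1500 cells/well rested 2 h, exposed to compound in DMSO for 24 h at 37 °C, 5% CO2. Luminescence read 10 min after adding luciferase reagent at ambient temperature.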
SMN2 splice enh: enhancers of SMN2 splice variant expression. HEK293 SMN2-luciferase splicing reporter, luminescence, 30-36 h. Potency, µM (series often up to 46.1 µM), without a hit: at the top dose activity change, positive = activation, usual class: activators. AID 1458. 210,000 compounds, 2.8% hits; note: % of control where 0% means no effect; nearly all actives have a fitted effect of over 55% in size
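HEK293 cells carry an SMN2 minigene-luciferase reporter in which exon 7 inclusion puts luciferase in frame. Cells were seeded at 2000 cells/well, attached for 10-12 hours, then exposed to compounds for 30-36 hours at 37C before ONE-Glo luminescence.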
NPC1 promoter act: activates the NPC1 promoter | Huh7 NPC1 promoter luciferase reporter, 24 h | Potency, µM (doses to about 9.22 µM), without a hit: at the highest dose activation, usual class: activators | 320,000 compounds, 2.4% hits; note: % of control where 0% means no effect; nearly all actives have a fitted effect of over 60% in size
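Quantitative HTS used a cell-based reporter: Huh7 cells stably bearing the NPC1 promoter upstream of luciferase were treated with compounds for 24 h, and promoter activation was read as luminescence.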
KinaseGlo FLuc: Kinase-Glo luciferase inhibition (counter-screen); Potency, µM (highest dose often 38.3 µM), inactives show at the highest dose activity change, negative = inhibition, hits mostly inhibitors; AID 1379; 200,000 compounds, 0.28% hits; Kinase-Glo luciferase, ATP luminescence, 8 min; note: % is set by controls: 0 for no effect and ±100 for the full control effect; nearly all actives have a fitted effect of over 60% in size
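Recombinant Kinase-Glo luciferase, 10 uM ATP (linear range), luciferin; imidazole pH 7.2 / KCl / MgCl2 / Tween / BSA buffer; 8 min RT; luminescence.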
ELG1 genotoxic: genotoxicity induction in ELG1-luciferase HEK293T cells. Potency, µM (top dose mostly 46 µM), inactives show top-dose activity change, positive = activation, usual class: activators. 330,000 compounds, 1.3% hits. HEK293T ELG1-luciferase reporter, luminescence, 16 h. AID 504466; note: % of control where 0% means no effect; nearly all actives have a fitted effect of over 60% in size
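Reporter readout depends on ELG1 protein level, which increases with genetic stress. After 16 hr compound exposure at 37 °C, luciferase activity was quantified using ONE-Glo.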
An asterisk follows results filed as active; ? = inconclusive; nt = no result shown. Calls come from the whole dose curve; as a rule, active = well fitted curve in the direction sought with a large enough effect; inconclusive = small, poorly fitted or top-dose-only effect, or another doubt; inactive = no such curve, though single readings can be large; an effect the other way counts as inactive or inconclusive. Potency is the fitted concentration of half-maximal effect.

SMILES	FLuc modulator	Rab9 promoter act	SMN2 splice enh	NPC1 promoter act	KinaseGlo FLuc	ELG1 genotoxic
c1ccc(Nc2nc(-c3cccs3)cs2)nc1	0.76µM*	?	3.2µM*	?	-14%	?
COc1ccc(OCc2cc(C(=O)N3CCCN(C(C)=O)CC3)no2)c(Cl)c1	27µM*	30%	nt	?	nt	?
Cc1ccc(-n2c(=O)c3c(c4cc(C)ccc4n3C)n(CC(=O)NCc3ccccc3)c2=O)cc1	-5%	nt	nt	nt	nt	nt
COc1ccc2c(CC(=O)Nc3nc(C)cs3)coc2c1	24µM*	?	-3%	10%	-4%	-3%
CCn1c(CNC(C)=O)nnc1SCC(=O)c1ccc(Br)cc1	-3%	0%	?	-5%	-3%	-1%
CCN(C(=O)c1cc2c(s1)-c1ccccc1OC2)c1cc(Cl)ccc1OC	4%	nt	-59%	nt	nt	nt
COc1cc(/C=C(\C#N)c2nc3ccccc3o2)ccc1O	7.6µM*	20%	nt	-2%	nt	?
COc1ccc(CNC(=O)CCS(=O)(=O)c2cc(Br)cc3c2N(C(C)=O)C(C)C3)cc1 (stereo not drawn)	-13%	nt	2%	nt	nt	nt
CC(/C=N/NC(=O)c1nnn(-c2nonc2N)c1C(C)C)=C\c1ccccc1	1.5µM*	?	nt	?	nt	3%
Cc1ccc2nc(-c3ccc(NC(=O)C4CCCO4)cc3)[nH]c2c1 (stereo not drawn)	0.6µM*	0.32µM*	0.56µM*	0.28µM*	-12%	?
COc1ccc([N+](=O)[O-])cc1N	nt	nt	-2%	nt	nt	nt
COCCCN1C(=O)C(=O)/C(=C(/O)c2ccc(S(=O)(=O)N3CCOCC3)cc2)C1c1cccc(Cl)c1 (stereo not drawn)	2%	-3%	nt	-6%	nt	-1%
COc1ccc(N2C(=O)c3ccccc3NC2c2ccc(OC)c(COc3ccccn3)c2)cc1 (stereo not drawn)	-2%	?	13µM*	?	4%	?
Cn1sc(NC(=O)c2ccc(Cl)cc2)nc1=O	2.4µM*	3.5µM*	?	4µM*	-3%	?
COc1ccc2oc(C(=O)Nc3ccc(C)cn3)c(C)c2c1	1.9µM*	3.2µM*	nt	2.5µM*	nt	5.8µM*
Cc1nn(-c2ccccc2)c(OC(=O)c2cccc(Br)c2)c1S(=O)(=O)c1ccccc1	?	nt	4%	nt	nt	nt
CC(C)(C)c1ccc(C(=O)NCCOc2ccccc2)cc1	0.34µM*	?	nt	0.32µM*	nt	0.73µM*
Cc1cc(C)c2nc(-c3ccncc3)cc(C(=O)N3CCN(Cc4ccccc4Cl)CC3)c2c1	15µM*	1%	nt	-1%	nt	-14%
N#CCn1cnc2sc(-c3ccccc3)cc2c1=O	-16%	27%	8%	14%	1%	12%
Cc1nn(CCCC(=O)NCc2ccc(F)cc2)c(=O)c2c1sc1ccccc12	-21%	nt	nt	nt	nt	nt
COC(=O)c1ccc(C(NC(=O)OCc2ccccc2)/C(=C/[C@@H](C)C(=O)N(C)Cc2ccccc2)c2cccnc2)cc1 (stereo partly drawn)	nt	nt	14%	nt	-1%	nt
Cc1ccc(C)n1-n1cnc2sc(-c3ccccc3)cc2c1=O	?	-5%	-45%	-2%	5%	-4%
Cc1nn2cc(-c3ccc(Cl)cc3)cnc2c1Cl	?	3.2µM*	5.6µM*	3.5µM*	-12%	?
CCCCOC(=O)CSc1nnc(-c2ccc(C)cc2)o1	?	nt	4%	nt	nt	nt
Cc1c(-c2nc(-c3ccc(C(C)(C)C)cc3)no2)n(C)oc1=O	11µM*	?	nt	?	nt	?
SMILES	FLuc modulator	Rab9 promoter act	SMN2 splice enh	NPC1 promoter act	KinaseGlo FLuc	ELG1 genotoxic
O=C(NCCc1ccccc1)c1cccc(N2CCCC2=O)c1	2.1µM*	0.32µM*	nt	0.5µM*	nt	?
O=C(c1ccc2c3n(nc2c1)-c1ccccc1CO3)N1CCCCC1	3.4µM*	0.89µM*	nt	0.79µM*	nt	?
O=C(Nc1cccc(C(F)(F)F)c1)N1CCC(CN2CCCCCC2)CC1	-2%	nt	nt	nt	nt	nt
COc1cccc(-c2ocnc2C(=O)Nc2ccc3c(c2)CCC3)c1	19µM*	9%	nt	-1%	nt	16%
CSc1ccccc1C(=O)Nc1c(C)cccc1C	3%	-2%	nt	-4%	nt	0%
O=[N+]([O-])c1ccc(F)cc1OCc1nc(-c2cccs2)no1	9.5µM*	?	16µM*	23%	-1%	?
COc1ccc(NC(=O)c2cc(F)c(F)cc2Cl)cc1Cl	13µM*	?	nt	?	nt	?
N#Cc1nc(-c2ccccc2F)oc1NCc1ccccc1	-16%	-8%	9%	-3%	-3%	6%
Cc1nc(NC(=O)c2csc3ccccc23)sc1C	0.85µM*	1.3µM*	7.9µM*	?	-1%	?
O=C(c1ccc(Cl)cc1)N1CCC(c2nc3ccccc3o2)CC1	-12%	nt	nt	nt	nt	nt
CCOCC(=O)Nc1cc(C(=O)NCCc2ccccc2)ccc1Cl	-15%	2µM*	nt	1µM*	0%	?
COc1cc(NC(=O)COC(=O)c2ccc3ccccc3n2)cc(OC)c1	-3%	-2%	nt	-1%	nt	-3%
COC(=O)CC(=O)CSc1nc2cc(C(=O)NCC(C)C)ccc2c(=O)n1CCc1ccccc1	-3%	nt	nt	nt	nt	nt
O=[N+]([O-])c1ccc(N/N=C/c2ccccc2)c(F)c1	11µM*	?	22µM*	?	-1%	?
Cc1cccc(/N=C/c2sc3ccccc3c2O)n1	0.48µM*	?	nt	21%	nt	4.6µM*
O=S(=O)(Nc1ccc(F)c(C(F)(F)F)c1)c1ccc(N2CCCCS2(=O)=O)cc1	-6%	nt	nt	nt	nt	nt
CCc1ccc(NC(=O)c2ccccc2SC)cc1	15µM*	?	?	?	-12%	?
Cc1ccccc1OCCn1c(-c2ccc(Cl)cc2)nc2ccccc2c1=O	4%	nt	-12%	nt	nt	nt
CSc1ccc(CC(=O)N2CCC(n3nccc3NC(=O)C3CC3)CC2)cc1	?	?	nt	3.2µM*	nt	?
COc1cccc(OCc2nc3ccccc3n2Cc2ccccc2)c1	?	nt	-19%	nt	nt	nt
CCOc1ccc(-c2nc(=S)[nH][nH]2)cc1	15µM*	?	?	15%	-1%	?
Cc1ccc(C(=O)Nc2nc(=O)n(C)s2)cc1	2.1µM*	2.8µM*	?	3.2µM*	-4%	?
Cc1ccc(NC(=O)c2oc3ccccc3c2NC(=O)c2ccc(F)c(F)c2)cc1	-3%	nt	-4%	nt	nt	nt
O=C(O)CCc1ccc(-c2ccc(Br)cc2)n1Cc1ccco1	4%	-6%	-6%	-3%	1%	-1%

Screening results deposited in PubChem BioAssay by National Center for Advancing Translational Sciences (NCATS).
